Source: PubChem (National Center for Advancing Translational Sciences (NCATS))
The list is not random: actives were taken first. Their share in the collection is about 2.3%.
WRN helicase inh = inhibitors of human WRN helicase. Q14191. WRN helicase unwinding, fluorescent forked duplex, kinetic. Potency, µM (highest dose often 114 µM), for the others: top-dose activity change, negative = inhibition, actives largely listed as inhibitors. 360,000 compounds, 0.46% hits; note: potency is the fitted concentration of half-maximal effect; % is set by controls: 0 for no effect and ±100 for the full control effect; nearly all actives have a fitted effect of over 55% in size
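Screening of the MLSMR collection measured strand separation of a quenched forked DNA duplex (100 nM) by 20 nM WRN with 2 mM ATP, all final. Compounds were preincubated with enzyme 15 min at room temperature.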
POLB inh = inhibitors of human DNA polymerase beta; 340,000 compounds, 1.3% hits; Pol beta primer extension/strand displacement, fluorescence kinetic; P06746; Potency, µM (series often up to 114 µM), for the others: at the highest dose activity change, negative = inhibition, hits mostly inhibitors; note: potency is the fitted concentration of half-maximal effect; % is set by controls: 0 for no effect and ±100 for the full control effect
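Curves were derived by four-parameter Hill fits of normalized qHTS data. The kinetic fluorescent primer-extension read was taken at 0 and 10 min after 50 nM substrate, following a 15 min room-temperature preincubation of 10 nM enzyme with compounds.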
POLI inh = inhibitors of human DNA polymerase iota; Q9UNA4; Pol iota fluorescent replication assay, 10 min; Potency, µM (highest dose often 115 µM), inactives show at the top dose activity, negative = inhibition, hits mostly inhibitors; 390,000 compounds, 1% hits; note: potency is the fitted concentration of half-maximal effect
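Fluorescent replication assay read twice, at 0 min and 10 min after adding 50 nM (final) substrate. Enzyme (10 nM) and compounds were first incubated 15 min at room temperature; enzyme-free buffer wells were negative controls.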
Pol eta inh-1 = inhibitors of human DNA polymerase eta; Q9Y253; recombinant Pol eta, fluorescent DNA replication assay; Potency, µM (series often up to 114 µM), without a hit: at the top dose activity change, negative = inhibition, most hits filed as inhibitors; 390,000 compounds, 1.2% hits; AID 588591; note: potency is the fitted concentration of half-maximal effect; % is set by controls: 0 for no effect and ±100 for the full control effect
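Pol eta (10 nM) was preincubated with compounds for 15 min at room temperature, after which fluorescent replication substrate (50 nM final) was added to start the reaction. Fluorescence was read kinetically at 0 and 10 min.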
Pol kappa inh-1 = blocks human DNA polymerase kappa activity; Q9UBT6; purified Pol kappa, fluorescent DNA synthesis assay, 10 min; Potency, µM (top dose mostly 107 µM), without a hit: at the top dose activity, negative = inhibition, usual class: inhibitors; 400,000 compounds, 0.53% hits; note: potency is the fitted concentration of half-maximal effect; % is set by controls: 0 for no effect and ±100 for the full control effect
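10 nM Pol kappa preincubated 15 min at room temperature with compounds, then reaction started with substrate at 50 nM final. Fluorescence read kinetically at 0 and 10 min; buffer-only wells served as negative control.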
TbPGK inh = blocks T. brucei phosphoglycerate kinase | AID 686980 | shares compounds with Pol kappa inh-1 | 500 compounds, 79% hits | TbPGK coupled GAPDH assay, Kinase-Glo luminescence | Potency, µM (titrated, usually from 57.5 µM), for the others: at the top dose activity change, negative = inhibition, actives largely listed as inhibitors; note: potency is the fitted concentration of half-maximal effect; % is set by controls: 0 for no effect and ±100 for the full control effect; nearly all actives have a fitted effect of over 65% in size
Pol iota confirm = Confirm cherry-picked inhibitors of human polymerase iota; 1,500 compounds, 77% hits; shares compounds with Pol kappa inh-1; Potency, µM, usual class: inhibitors; Pol iota primer extension, TAMRA/BHQ fluorescence; AID 720496; note: potency is the fitted concentration of half-maximal effect
GALK confirm = galactokinase (human) inhibition, confirmation; shares compounds with Pol eta inh-1; purified GALK, Kinase-Glo ATP depletion luminescence; Potency, µM (doses to about 115 µM), without a hit: top-dose activity, negative = inhibition, hits mostly inhibitors; 150 compounds, 70% hits; AID 2015
Redox cycling = generates H2O2 by redox cycling, flagging GALK artifacts. Potency, µM (doses to about 115 µM), without a hit: at the highest dose activity change, negative = H2O2 signal, usual class: inhibitors. shares compounds with Pol eta inh-1. 150 compounds, 40% hits. Phenol red-HRP H2O2 redox cycling, absorbance 600 nm
HEK293 viability = counter-screen for GALK inhibitors: HEK293 cell cytotoxicity; shares compounds with Pol eta inh-1; 170 compounds, 10% hits; Potency, µM (doses to about 46.1 µM), for the others: at the top dose activity change, negative = cytotoxicity, hits mostly inhibitors; HEK-293 viability, ATP luminescence (CellTiter-Glo), 24/48 h; AID 2547; note: potency is the fitted concentration of half-maximal effect; % is set by controls: 0 for no effect and ±100 for the full control effect
Pol kappa inh-2 = confirmation of human DNA polymerase kappa inhibitors | shares compounds with Pol eta inh-1 | purified Pol-kappa, fluorescent strand-displacement substrate | Potency, µM, actives largely listed as inhibitors | 920 compounds, 76% hits; note: potency is the fitted concentration of half-maximal effect
Pol eta inh-2 = Pol eta (human) inhibition, cherry-pick confirmation. shares compounds with Pol eta inh-1. Pol eta primer extension, TAMRA/BHQ fluorescence, 10 min. Potency, µM, actives largely listed as inhibitors. 2,600 compounds, 64% hits. AID 720502; note: potency is the fitted concentration of half-maximal effect
Numbers without * were called inactive; ? = inconclusive; . = not tested or not shown; ! = repeats disagree; [ ] = dose if it differs, or a comment. Calls come from the whole dose curve; as a rule, active = well fitted curve in the direction sought with a large enough effect; inconclusive = small, poorly fitted or top-dose-only effect, or another doubt; inactive = no such curve, though single readings can be large; an effect the other way counts as inactive or inconclusive.

SMILES	WRN helicase inh	POLB inh	POLI inh	Pol eta inh-1	Pol kappa inh-1	Pol iota confirm	Pol eta inh-2	others
COc1ccc2c(c1)C/C(=C\c1ccc(N(C)C)cc1)C2=O	.	.	4%	.	-3%	.	.
Cn1c(=O)n(CCCc2ccccc2)c(=O)c2c1nc1n2CCN1c1ccc(F)cc1	.	?	19%	-18%	-18%	.	.
O/C=c1\ccc2cccc3nc(C(F)(F)F)nc1c23	79µM*	3.2µM*	0.89µM*	25µM*	?	67*	48*	Pol kappa inh-2=?
Cn1nc(-c2ccc(Cl)cc2)nc2c(=O)n(C)c(=O)nc1-2	.	?	-89%	.	-11%	1.2*	1.1*	GALK confirm=1.2µM*;Redox cycling=1.1µM*;HEK293 viability=14µM*
Cn1nc(-c2ccc(F)cc2)nc2c(=O)n(C)c(=O)nc1-2	.	.	-97%	.	7%	1.3*	0.85*
CCC(Sc1ncccc1C(=O)Oc1ccccc1Cl)C(=O)Nc1ccccc1OC (centres undefined)	.	-6%	26%	-7%	-8%[60.1 µM]	.	.
COc1ccc(-c2cc(OC(=O)c3ccccc3Cl)c3c(C)oc(C)c3c(=O)c2)cc1OC	.	5%	-15%	16%	-31%	.	.
COc1ccc(/C=C/C(=O)OCC(=O)NCc2ccco2)cc1OC	-9%[11.6 µM]	40µM*	22µM*	50µM*	?	?	?
O=C(O)c1ccccc1-c1ccc(C(F)(F)F)cc1	.	.	.	.	-4%[19.4 µM]	.	.
Cc1ccc(-c2nc(CS(=O)CC(=O)N3CCN(c4ccc(Cl)cc4)CC3)c(C)o2)cc1 (centres undefined)	.	-21%	-14%	-15%	2%[60.1 µM]	.	.
CC(NC(=O)COC(=O)/C=C/c1ccc2c(c1)OCO2)c1ccccc1 (centres undefined)	4%	.	3%	1%	-15%	.	.
O=C(O)c1ccc(COc2ccc3c4c(c(=O)oc3c2)CCC4)o1	?	35µM*	?	7.9µM*	?	.	27*	TbPGK inh=18µM*
Cc1nnc(NC(=O)c2sc3nc(-c4cccs4)cc(C(F)(F)F)c3c2N)s1	-34%[57.1 µM]	35µM*	28µM*	6.3µM*	?	42*	67*
O=c1[nH]c(/C=C\c2cccc(O)c2)nc(O)c1[N+](=O)[O-]	-12%	-25%	?	-18%	-4%	.	.
N=C1/C(=C/c2ccco2)C(=O)N=C2SC(CC(=O)N3CCCC3)=NN12	50µM*	?	16µM*	14µM*	?	38*	24*
O=C1CCC2=C1C1(CCCC1)N=C(Nc1nc3ccccc3o1)N2	.	.	.	.	.	.	.	HEK293 viability=-17%
O=C(OCC(=O)c1ccc[nH]1)c1ccc([N+](=O)[O-])cc1	-1%	.	-9%	2%	-4%	.	.
